The source of these data is the supplement of paper PMC7866885, “A novel bicyclic 2,4-diaminopyrimidine inhibitor of Streptococcus suis dihydrofolate reductase” (PeerJ, 2021).

± gives the standard deviation.

The test system of this test is Streptococcus suis P1/7. In words: percent growth relative to DMSO control; higher = less growth inhibition. As to conditions: 10 µM; incubation time 18 h. The procedure:
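CLSI broth microdilution: 5x10^4 CFU of Streptococcus suis (strain P1/7 or HE06) incubated with 10 µM Pathogen Box compound in cation-adjusted Mueller Hinton broth, 37 °C, 5% CO2, 18 h. Growth read as OD600 and expressed as percent of the DMSO-treated control (100%); mean ± SD of three independent experiments.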
As for `CC1=Nc2ccc(Cl)cc2C(O)(c2ccc(C)cc2)N1CCN1CCCCC1` (stereo not given), the percent growth was 91 ± 28%.

In the case of `Cc1cc(C)n(-c2ccc(NC(=O)C3CCN(Cc4cnc(C)s4)CC3)cc2)n1`, the percent growth came to 65.6 ± 19%.

As for `CCNC(=O)C(C)Nc1nc(-c2cccnc2)nc2sc(C)c(C)c12` (stereo not given), the percent growth is 64.5 ± 34%.

For the compound `NS(=O)(=O)c1cncc(-c2ccc3nccc(-c4cn[nH]c4)c3n2)c1`, the percent growth was determined as 77.6 ± 23%.

Turning to `Cc1cc(NC(=O)c2ccc(Oc3ccc(Cl)cc3O)o2)no1`, the percent growth was 124 ± 65%.

`Cc1nc(-c2ccccn2)nc(N(C)CCc2ccccc2)c1Cl`: the percent growth is -0.0636 ± 0.11%.

As for `CCOc1ccc(-c2nc(NC(=O)CS(=O)(=O)c3ccccc3)sc2C)cc1`, the percent growth was determined as 153 ± 100%.

In the case of `Cc1cccc(NC(=O)c2cc(S(=O)(=O)N(C)c3ccc(F)cc3)ccc2Cl)n1`, the percent growth was determined as 112 ± 33%.

As to `Cc1cc2nc(NC(=O)C(C)(C)C)nc(Cl)c2n1Cc1ccc(Cl)cc1`, the percent growth is 109 ± 58%.

As for `O=C(NCCN1CCCC1)c1cc(NCCN2CCOCC2)nc2ccc(Cl)cc12`, the percent growth turned out to be 83.1 ± 11%.

Consider `CS(=O)(=O)c1ccccc1C(=O)N(Cc1ccccc1)c1ccccc1`, for which the percent growth was 107 ± 33%.

Take `COc1cc(C(F)(F)F)nc2ccc(C)c(N)c12`: the percent growth was 95.8 ± 24%.

With `CNC(=O)c1cc(S(=O)(=O)N2CCN(c3ccccn3)CC2)cs1`, the percent growth turned out to be 129 ± 58%.

As to `Cc1ccccc1C(=O)N1N=C(Nc2ccccc2)SC1(C)C`, the percent growth came to 80.9 ± 23%.

For the compound `CCCCOC(=O)Nc1cc2nc(C3CCCCC3)[nH]c2cc1N1CCCC1`, the percent growth was determined as 62.9 ± 63%.

Turning to `CS(=O)(=O)c1cccc(-c2cnc3[nH]cc(-c4ccc(CCC(=O)O)cc4)c3c2)c1`, the percent growth is 52.9 ± 34%.

For the compound `Cc1nn(C)cc1C(C)Nc1nncc(-c2ccc(C(F)(F)F)cc2)n1` (stereo not given), the percent growth was 103 ± 32%.

Turning to `Cc1ccc(S(=O)(=O)N2CCN(C(=O)c3cc(-c4ccccc4)[nH]n3)CC2)cc1`, the percent growth was found to be 83.1 ± 19%.

For the compound `CNC1C(OC2C(OC3C(O)C(O)C(NC(=N)N)C(O)C3NC(=N)N)OC(C)C2(O)C=O)OC(CO)C(O)C1O` (stereo not given), the percent growth was determined as 86.1 ± 18%.

As for `COc1cc(Br)cc2cc(C(=O)Nc3cccc(C(F)(F)F)c3)c(=O)oc12`, the percent growth worked out at 115 ± 52%.

Turning to `CCCc1ccc(S(=O)(=O)Nc2ccc(CN3CCN(CC4CC4)CC3)cc2)cc1`, the percent growth was determined as 94.1 ± 34%.

In the case of `CCCCc1ccc(C(=O)Nc2nccc3ccccc23)nc1`, the percent growth amounted to 13.4 ± 21%.

Regarding `Nc1ccc2ncnc(Nc3ccc(OCc4cccc(F)c4)c(Cl)c3)c2c1`, the percent growth was determined as 81.2 ± 18%.

For `CC(C(=O)N1CCCC1)N1CCN(S(=O)(=O)c2ccc(C(C)(C)C)cc2)CC1` (stereo not given), the percent growth was 63.4 ± 27%.

For `CNc1cc(C)nc(C2CN(C(=O)c3n[nH]c4ccccc34)CCO2)c1` (stereo not given), the percent growth was determined as 105 ± 50%.

As to `O=C(Nc1ccnc(-c2cccnc2)n1)c1cc(C(F)(F)F)cc(C(F)(F)F)c1`, the percent growth was 123 ± 50%.

Turning to `O=C(NCCc1c[nH]c2ccccc12)c1cc2ccccc2oc1=O`, the percent growth was found to be 74.1 ± 8.7%.

With `CCc1ccccc1-n1c(C)cn2c3c(=O)n(C(C(=O)OC)C(C)C)c(=O)n(C)c3nc12` (stereo not given), the percent growth came to 101 ± 14%.

As for `CC1COC2(CCN(c3nc(=O)c4cc(C(F)(F)F)cc([N+](=O)[O-])c4s3)CC2)O1` (stereo not given), the percent growth is 81.2 ± 24%.

On to `C[C@H]1c2cccc(O)c2C(=O)C2=C(O)[C@]3(O)C(=O)C(C(N)=O)=C(O)[C@@H](N(C)C)[C@@H]3[C@@H](O)[C@@H]21`, for which the percent growth was 1.89 ± 3.3%.

Regarding `O=C(c1ccc(F)cc1)N(CCNc1ccccc1)c1ccccc1`, the percent growth came out at 122 ± 66%.

As for `O=[N+]([O-])c1cn2c(n1)OC[C@@H](OCc1ccc(OC(F)(F)F)cc1)C2`, the percent growth was determined as 90 ± 13%.

Turning to `c1ccc(C[C@@H]2CN(c3nccc(Oc4ccc(-n5ccnc5)cc4)n3)CCN2)cc1`, the percent growth came to 90.5 ± 21%.

Take `COc1cccn2c(C(=O)N3CCCCC3)c(C(F)(F)F)nc12`: the percent growth turned out to be 87 ± 21%.

`COc1ccc(-c2cnc3ccc(N4CCCC4)nn23)cc1OC`: the percent growth is 77.7 ± 7.5%.

Regarding `Cc1nnc(NCc2cccc(Cl)c2)c2ccccc12`, the percent growth worked out at 85.4 ± 29%.

Take `Cc1cc(Nc2ccc(C(F)(F)F)cc2)n2ccnc2n1`: the percent growth is 97.6 ± 41%.

On to `NC(=O)c1cc(Br)ccc1OCCOc1ccccc1`, for which the percent growth turned out to be 73.4 ± 29%.

For `COc1cc2ncnc(NC3CCN(Cc4ccccc4)CC3)c2cc1OC`, the percent growth came out at 122 ± 11%.

In the case of `O=C(Nc1nnc(S)s1)c1cc(Br)ccc1Cl`, the percent growth turned out to be 79.5 ± 9.2%.
